# Hits are enriched below; roughly 21% of the tested compounds scored in any of these assays.
# SARS PLpro yeast: blocks SARS-CoV papain-like protease in a yeast assay | 330,000 tested, 0.19% active | S. cerevisiae expressing SARS-CoV PLpro, growth rescue | Potency, µM (doses to about 32.9 µM), inactives show at the top dose activity, positive = growth rescue, hits mostly activators; calls by dose curve; note: potency is the fitted concentration of half-maximal effect; 0% is about no effect; nearly all actives have a fitted effect of over 55% in size
# Pf growth 48h: inhibits P. falciparum growth in the first generation, 48 h. P. falciparum luciferase growth in erythrocytes, 48 h. Potency, µM (titrated, usually from 28.7 µM), for inactives: top-dose activity change, negative = inhibition, hits mostly inhibitors. 310,000 tested, 5.9% active. AID 504832; note: potency is the fitted concentration of half-maximal effect; % is set by controls: 0 for no effect and ±100 for the full control effect
#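 Read-out is firefly luciferase luminescence from an integrated reporter in P. falciparum, so falling signal marks reduced parasite growth. Infected erythrocytes were at 2% hematocrit and 0.1% parasitemia (final) in Albumax-supplemented RPMI 1640.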
# Pf growth 96h: inhibits malaria parasite growth, 96 h; AID 504834; 320,000 tested, 6.9% active; Potency, µM (titrated, usually from 28.7 µM), inactives show top-dose activity change, negative = inhibition, most hits filed as inhibitors; P. falciparum luciferase reporter growth, 96 h; note: potency is the fitted concentration of half-maximal effect; % is set by controls: 0 for no effect and ±100 for the full control effect
#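 Two-generation exposure (96 h) targets delayed-death phenotype. Reporter parasites carrying integrated firefly luciferase, in red cells at 2% hematocrit and 0.05% parasitemia final, kept at 37 C, 5% CO2; luminescence loss indicates inhibition.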
# Cycloheximide cs: affects cycloheximide protein synthesis inhibition readout, counter-screen; cell reporter, cycloheximide protein synthesis inhibition counterscreen; max response, %; 300,000 tested, 12% active; in the data active = max response mostly above about 13%, no sharp cut-off; inactive = mostly below about 14%; note: read at 38.3 µM for the half of the compounds with a filed dose; 0% is about no effect
# NS1 inh: blocks influenza NS1 protein function. Potency, µM (highest dose often 46.1 µM), inactives show top-dose activity, positive = more growth. 270,000 tested, 0.4% active; calls by dose curve; note: potency is the fitted concentration of half-maximal effect; actives are rising curves; nearly all actives have a fitted effect of over 50% in size
#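 Recovery from NS1-induced slow growth read by OD600 in budding yeast switched to galactose assay medium (pH 6.0, -URA) at 1:100 dilution. Compound 23 nl per well; the matching strain lacking NS1 serves as control.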
# Shiga inhibitor: Shiga toxin inhibition | Vero cells, Shiga toxin protein synthesis inhibition reporter | inhibition, % at 38.7 µM | 290,000 tested, 9.2% active; in the data active = inhibition mostly above about 28%, no sharp cut-off; inactive = mostly below about 43%; note: 0% is about no effect
# * marks the source's active call; other numbers are inactive results; ? = inconclusive; · = no result given; + = active, no number. Unless noted, calls come from the whole dose curve; as a rule, active = well fitted inhibition curve with a large enough effect; inconclusive = small, poorly fitted or top-dose-only effect, or another doubt; inactive = no such curve, though single readings can be large or run the other way.
SMILES,SARS PLpro yeast,Pf growth 48h,Pf growth 96h,Cycloheximide cs,NS1 inh,Shiga inhibitor
C/C(=N\NC(=S)NC1CCCCC1)c1cccs1,-4%,?,?,28*,-34%,58*
CC(C)(C)C(=O)Nc1cccc(-c2nnc(-c3cccc(NC(=O)C(C)(C)C)c3)o2)c1,13%,4.7µM*,?,1,-2%,10
COc1ccc(C2=NOC(Cn3nc(C(=O)NCc4cccs4)cc3-c3ccccc3)C2)cc1 (centres undefined),-7%,?,?,·,·,·
C#CCN1C(C)=C(C(=O)OC)C(c2cccc([N+](=O)[O-])c2)C(C(=O)OCC)=C1C (centres undefined),·,13µM*,?,·,-44%,·
CSc1ccccc1C(=O)Nc1ccc(C)c(C)c1,-16%,88%,·,42*,-73%,91*
Cc1cc(C(=O)N2CCC(Cc3ccccc3)CC2)no1,1%,80%,15µM*,-3,-2%,5
CC(=O)NCCC(=O)Nc1cc(S(=O)(=O)N2CCOCC2)ccc1N1CCCC1,1%,12µM*,0%,·,·,·
COc1cccc(C(=O)Nc2ccc(N3CCN(S(C)(=O)=O)CC3)cc2)c1,-4%,·,57%,13,5%,26
COc1ccc(OC)c(Nc2c3c(nc4ccccc24)CCC3)c1,1%,?,?,-4,0%,-2
Cc1c(-c2ccccc2)sc(N)c1C(=O)N1CCOCC1,4%,13µM*,4%,2,-6%,-2
CCOc1ccc2nc(NC(=O)C3CCCN(S(=O)(=O)c4c(C)noc4C)C3)sc2c1 (centres undefined),-2%,?,13µM*,25*,-75%,28*
COc1ccc(/C=C2/CCOC2=O)cc1,2%,20%,31%,18*,9%,-2
CN1CCc2nc(NC(=O)c3cccc(OC(F)F)c3)sc2C1,2%,·,?,27*,7%,23
CCCCOC(=O)Nc1ccc2c(C)cc(=O)oc2c1,-13%,88%,128%,52*,-7%,59*
COc1ccc(Cl)cc1NC(=S)NCc1ccco1,4%,-1%,13%,0,1%,-12
Cc1cc(C)c(C)c(OCC(=O)N2CCCCCC2)c1,-6%,·,68%,1,-70%,-13
CCc1cc(/C(Cc2ccc3ccccc3n2)=N\O)c(O)cc1O,-12%,36%,1.7µM*,-2,-132%,37
CC1Cc2ccccc2N1S(=O)(=O)c1cccc(C(=O)N2CC(=O)Nc3ccccc32)c1 (centres undefined),0%,-11%,5%,6,0%,28
Cc1cccc(Oc2coc3cc(O)ccc3c2=O)c1,-2%,60%,21%,31*,-5%,49*
CC(=O)Nc1cccc(C(=O)N(Cc2ccccc2)Cc2ccccc2)c1,-1%,2%,-21%,-2,-3%,-6
C/C(=N\NC(=O)c1cc2ccccc2cc1O)c1cc2ccccc2o1,0%,?,?,9,9%,14
O=C(O)c1[nH]c2ccccc2c1C(c1ccccc1)c1c(C(=O)O)[nH]c2ccccc12,11%,27%,?,0,?,0
Oc1cccc2ccc(/C=C/c3ccccc3Cl)nc12,-5%,0%,-17%,40*,-63%,72*
CCOc1ccc2nc(NC(=O)CSc3nc(SC)ns3)sc2c1,-1%,?,91%,55*,10%,70*
Nc1nnc(-c2cn(-c3ccccc3)nc2-c2ccc(Cl)cc2)o1,1%,3.7µM*,4.7µM*,6,3%,-2
COc1cccc(CNc2cccc3cccnc23)c1O,-23%,184%,?,16*,-51%,+
CCC(C)[C@H](NC(=O)C1(c2ccccc2)CCN(C(=O)OC(C)(C)C)CC1)C(=O)N[C@@H](C(=O)O)c1ccccc1 (some centres undefined),10%,13µM*,13µM*,-4,?,-3
CCn1c(SCC(=O)Nc2cc(C)on2)nc2c(c1=O)SCC2,?,?,-6%,-2,9%,-6

# High-throughput results from PubChem BioAssay.
